Screens from PubChem.
The list is not random: actives were taken first. Their share in the collection is about 19%.
DT40 TDP1 CPT: growth inhibition of DT40 Tdp1-/-;hTDP1 cells with camptothecin (screen for TDP1 inhibitors); 420,000 compounds, 12% hits; Potency, µM (titrated, usually from 46.2 µM), for inactives: at the highest dose activity change, negative = growth inhibition, most hits filed as inhibitors; chicken DT40 Tdp1-/-;hTDP1 cells + 20 nM CPT, ATP luminescence, 48 h; AID 686979; note: potency is the fitted concentration of half-maximal effect; nearly all actives have a fitted effect of over 55% in size
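Cell growth measured by CellTiter-Glo luminescence after a minimum 48 h, 37 C compound exposure with 20 nM CPT in Tdp1-knockout DT40 cells stably expressing hTDP1, seeded 400/well; qHTS titration format.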
HT1080 IDH1KD tx: kills HT-1080 cells with IDH1 knockdown; HT-1080 IDH1 knockdown viability, ATP luminescence, 48 h; Potency, µM (doses to about 46.1 µM), without a hit: top-dose activity, negative = toxicity, usual class: cytotoxic; 360,000 compounds, 2% hits; AID 686971;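 note: potency is the fitted concentration of half-maximal effect; 0% = DMSO wells and -100% = cell-free medium wells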
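HT-1080-IDH1KD cells (IDH1 knocked down), 750/well in RPMI with 5% FBS, treated with compound 48 h at 37 degrees C. Viability by CellTiter-Glo luminescence, normalised to DMSO and no-cell wells; concentration-response curves classed.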
HT1080NT lethal: kills 2HG-producing HT-1080-NT fibrosarcoma cells; HT-1080-NT fibrosarcoma viability, CellTiter-Glo ATP luminescence, 48 h; Potency, µM (top dose mostly 46.1 µM), for the others: top-dose activity, negative = less viability, usual class: cytotoxic; 360,000 compounds, 1.6% hits;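 note: NT is the 2HG producing partner of a matched IDH1 knockdown line; potency is the fitted concentration of half-maximal effect; 0% = DMSO-treated cells and -100% = media-only wells without cells; nearly all actives have a fitted effect of over 55% in size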
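Read-out is CellTiter-Glo luminescence after 10 minutes at room temperature, following 48 hours' compound treatment of HT-1080-NT cells (750 cells/well, RPMI, 5% FBS, 37 degrees C).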
IL1B secr inh: inhibitors of inflammasome signaling (IL-1 beta secretion); THP-1 LPS/ATP IL-1B secretion, AlphaLISA, 16 h; hits give low values; activity change, % at 57.5 µM; 360,000 compounds, 4.7% hits; AID 743279; in the data active = activity change below about -50%; inconclusive = mostly about -30% to -49%
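THP-1 cells pretreated 1 hr with compounds (up to 57.5 uM final), then stimulated with LPS (250 ng/mL final) plus ATP (1.25 mM final); secreted IL-1B measured by AlphaLISA after 16 hr, decreased signal indicating inhibition.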
DT40 TDP1 no CPT: qHTS for Inhibitors of human tyrosyl-DNA phosphodiesterase 1 (TDP1): qHTS in cells in absence of CPT; Potency, µM (top dose mostly 46.2 µM), without a hit: at the highest dose activity change, negative = growth inhibition, actives largely listed as inhibitors; DT40 Tdp1-/- hTDP1 cells, no CPT, ATP luminescence, 48 h; 420,000 compounds, 15% hits; note: potency is the fitted concentration of half-maximal effect; nearly all actives have a fitted effect of over 55% in size
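A cellular qHTS used chicken DT40 cells lacking endogenous Tdp1 but carrying stably transfected human TDP1. Compounds were applied without camptothecin, and cell growth kinetics were judged by ATP-dependent luminescence after ≥48 hr.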
The depositor's hits bear a star; i = inactive; ? = inconclusive; nt = no result shown; [ ] = remark or other dose. Unless noted, calls come from the whole dose curve; as a rule, active = well fitted curve in the direction sought with a large enough effect; inconclusive = small, poorly fitted or top-dose-only effect, or another doubt; inactive = no such curve, though single readings can be large; an effect the other way counts as inactive or inconclusive. Unless noted, % is set by controls: 0 for no effect and ±100 for the full control effect.

SMILES	DT40 TDP1 CPT	HT1080 IDH1KD tx	HT1080NT lethal	IL1B secr inh	DT40 TDP1 no CPT
CCCCCC(=O)NNC(=S)NC(=O)c1ccc([N+](=O)[O-])cc1	-6%	-1%	-6%	-14	?
COc1ccc(NC(=O)CCNS(=O)(=O)c2cc(Br)cnc2N)cc1OC	4%	1%	0%	25	11%
CCOc1ccc(N(CC(=O)Nc2ccccc2OC)S(=O)(=O)c2ccccc2)cc1	1.2µM*	1.6µM*	2.1µM*	50	1.2µM*
CCc1ccccc1OCC(=O)Nc1nc(-c2cccnc2)cs1	3.3µM*	?	-39%	123	3.3µM*
O=[N+]([O-])c1cccc(SSc2cccc([N+](=O)[O-])c2)c1	3.7µM*	18µM*	18µM*	?	4.6µM*
O=C(O)CC(c1ccc(Cl)cc1)N1C(=O)CCC1=O (centres undefined)	2%	11%	5%	16	1%
C=CCC1C=C(Cc2ccccc2)CC(CC=C)N1 (centres undefined)	18µM*	-17%	-2%	-3	23µM*
CCOC(=O)/C(C#N)=C/c1cc2ccc(C)cc2nc1Cl	4.1µM*	-2%	0%	24	2.9µM*
COc1cc(NC(=O)C2CCN(c3nc4ccccc4nc3C(F)(F)F)CC2)cc(OC)c1	16µM*	nt	nt	nt	26µM*
CCCCn1c(CCNC(=O)CCC)nc2ccccc21	-24%	4%	11%	-5	?
CCOc1ccc(S(=O)(=O)Nc2ccc3c(c2)OCO3)cc1	?	2%	-9%	6	?
COC(=O)c1cc(=O)n(Cc2ccc(F)cc2)c(=Nc2ccccc2)s1	?	-17%	-24%	?	?
C=CCOC(=O)N1CCC2CC1c1c(-c3ccc(C(F)(F)F)cc3)cccc12 (centres undefined)	23µM*	?	?	40	?
CC(C)C(NC(=O)c1ccc(F)cc1)C(=O)N1CCN(c2ccccn2)CC1 (centres undefined)	?	2%	-6%[9.24 µM]	-5	?
O=C(CCl)N(C/C=C/c1ccccc1)c1ccc2c(c1)OCCO2	3.7µM*	?	10µM*	-115*	6.5µM*
Cc1ccc(Nc2cc(-n3cccn3)ncn2)c(C)c1	?	-6%	3%	?	?
Cc1sc(NC(=O)C(C)C)c(C(=O)Nc2ccccc2)c1C	?	9%	-6%	15	15µM*
Cc1c(C(=O)NCc2ccccc2C(F)(F)F)sc(=O)n1Cc1ccc(Cl)c(Cl)c1	?	-20%	?	-72*	?
CCOC(=O)N1CCC(N2Cc3cccc(C(=O)N4CCN(c5cccc(Cl)c5)CC4)c3C2=O)CC1	?	-9%	-1%	-19	?
Cc1oc(-c2cccc(C(F)(F)F)c2)nc1CN1CCOCC1	-3%	13%	2%	15	-20%
CCN(CC)S(=O)(=O)c1ccc(NC(=S)Nc2ccc(F)cc2)cc1	?	0%	1%	26	?
CN(CC(=O)Nc1ccc(N2CCOCC2)cc1)C(=O)CSc1ccc(Br)cc1	?	-7%	-2%	1	15µM*
CCOC(=O)c1c(NC(=O)c2ccn(CC)n2)sc2c1CCCC2	?	?	?	-20	23µM*
CCCCn1nc(C(=O)Nc2cc(C(F)(F)F)ccc2N2CCOCC2)ccc1=O	23µM*	-8%	-14%	-26	3.7µM*
COC(=O)[C@@]12C[C@@H](CC(=O)NCCC(C)C)C(=O)N(Cc3ccco3)C1=CCC(C)(C)C2	?	-2%	3%	-18	?
SMILES	DT40 TDP1 CPT	HT1080 IDH1KD tx	HT1080NT lethal	IL1B secr inh	DT40 TDP1 no CPT
Cc1cccc(N2CCN(C(=O)c3ccc4c(c3)N(Cc3cccc(Cl)c3)C(=O)c3ccccc3S4=O)CC2)c1C (centres undefined)	3.7µM*	nt	nt	nt	5.2µM*
O=C(C1CCN(S(=O)(=O)c2cccc3nsnc23)CC1)N1CCc2ccccc2C1	?	-4%	-4%	-63*	?
COc1ccccc1OCC(=O)NCCS(=O)(=O)N1CCN(c2ccc(F)cc2)CC1	?	7%	5%	-11	-28%
Cc1ccc2c(N)c(C(=O)N(c3ccccc3)c3ccccc3)sc2n1	?	-8%	-4%	16	?
O=c1[nH]c2ccc(NCc3ccc(-c4cccc(Cl)c4)o3)cc2[nH]1	29µM*	nt	nt	nt	18µM*
Cc1ccc(CC(=O)Nc2c(C(=O)N3CCN(c4ccccc4)CC3)oc3ccccc23)cc1	23µM*	nt	nt	nt	?
O=C(CSc1ccc2nnc(-c3ccc(F)cc3)n2n1)N1CCCc2ccccc21	18µM*	-7%	1%	-7	16µM*
CN(C)S(=O)(=O)c1cccc(NC(=O)CCc2nc3sc4c(c3c(=O)[nH]2)CCCC4)c1	16µM*	-15%	-15%	-12	?
C[n+]1c(/C=C/c2ccc(F)cc2)ccc2ccccc21	3.5µM*	nt	nt	nt	2.5µM*
COc1ccc(CCNC(=O)c2cc3cc(F)ccc3nc2C)cc1OC	21µM*	4%	6%	44	9.2µM*
CCCOc1ccc(-c2csc3nc[nH]c(=O)c23)cc1	?	6%	4%	-7	?
COc1ccc(CCC(=O)NC2CCCCC2)cc1	-6%	18%	10%	5	15%
C=CCSc1nc2ccccc2c(=O)n1C1CCOC(C)(C)C1 (centres undefined)	16µM*	-7%	-10%	49	23µM*
CCOC(=O)c1c(C)nc2sc3c(c2c1-c1ccc(OC)cc1)NC(c1ccccc1)NC3=O (centres undefined)	?	-2%	-17%	81	18µM*
NC(=O)c1ccccc1N/C=C/C(=O)c1ccc(Cl)cc1Cl	?	-15%	-19%	-55*	18µM*
CCOC(=O)N1CCC(NC(=O)C2CCN(C(=O)c3cc4oc(C)cc4n3Cc3c(F)cccc3Cl)CC2)CC1	?	-11%	0%	23	15µM*
CN(C)S(=O)(=O)c1ccc(C(=O)NC(=O)CSc2nncs2)cc1	-17%	0%	-4%[9.24 µM]	-1	13%
O=C(Nc1ccc(N2CCCC2)cc1)c1cc2ccccc2o1	-9%	7%	5%	-11	?
CCCCc1c(O)nc2ccccn2c1=O	-8%	0%	5%	23	1%
COc1ccc(CNC(=O)C[C@@H]2C[C@H]3c4cc(NC(=O)NC5CCCC5)ccc4O[C@H]3[C@H](CO)O2)cc1	?	-2%	-8%	70	13µM*
